Ins promoter up: insulin promoter activators in MIN6 cells, imaging, high-content screening, mouse beta cells; AID 1625, 2009; MIN6 insulin promoter-GFP reporter; stronger effect = higher value; z-score at 5 µM; 190,000 compounds, 0.3% hits;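 active = z-score above 3 at 5 µM with at least 500 cells counted in the well; inconclusive = wells under 500 cells, flagged as cytotoxic or low count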
INS promoter inh: inhibitors of insulin promoter-driven GFP, primary screen, imaging, TRM-6 cells (human fetal islet line), eGFP reporter, cell count; reporter expression induced with tamoxifen; inhibition, % at 2 µM; 130,000 compounds, 0.9% hits; AID 1273, 2008;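 active = inhibition above the mean plus 3 SD, with well images judged a real hit on visual review, cut at about 60% in these data, passing the limit was not always enough; inconclusive = inhibition over the cutoff but images rejected on review; inactive = inhibition not above the cutoff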
WT yeast gro inh: growth inhibition of WT strain, primary screen, mitochondrial fusion inhibitor project, WT and mutant strains, chemical genetic. inhibition, % at 10 µM. AID 1362, 2008. mitochondrial fusion phenotypic screen. 190,000 compounds, 2.1% hits; in the data active = inhibition above about 58%; tested in S. cerevisiae
L major viab: Leishmania major promastigote growth inhibition, primary screen; Leishmania major promastigotes, resazurin fluorescence viability; 200,000 compounds, 9% hits; AID 1063, 2008; inhibition, % at 10 µM; in the data active = inhibition above about 50%;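 note: promastigotes grown with compound for 44 hours at 28 °C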
Autophagy mod: autophagy modulators in MEF cells, primary screen, imaging, high-content, MEF GFP-LC3; MEF GFP-LC3 puncta imaging; test concentration mostly 10 µM; calls only at 10 µM (by protocol); 190,000 compounds, 0.98% hits;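 active = percentage of spot-positive cells more than 3 SD above its plate mean, without a fluorescence outlier flag or 80% toxicity; inconclusive = no clear call, values can overlap the other calls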;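 note: spot-positive cell cutoff set from DMSO-treated cells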
L major 1uM: Leishmania major promastigote growth inhibition, confirmation, 1 µM repeat of primary hits | inhibition, % at 1 µM | 1,100 compounds, 13% hits | AID 1258, 2008 | L. major promastigote growth, resazurin fluorescence, 48 h | shares compounds with L major viab;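 active = inhibition above about 50% in both repeat tests, limit read from the data; inconclusive = one repeat under the set limit, the other over it; inactive = both repeats under the set limit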
The depositor's hits bear a star; i = inactive; ? = inconclusive; . = no result shown; + = active, no number. Only some compounds are listed: those with a hit (about 11% of all), similar ones and a draw of the others.

SMILES	Ins promoter up	INS promoter inh	WT yeast gro inh	L major viab	Autophagy mod	L major 1uM
C[C@@H]1CN(C(=O)c2nc3ccc(Cl)cn3c2CNCC[C@@H]2C[C@@H]3C=C[C@H]2C3)C[C@H](C)O1	0.9	.	15.0	4.0	i	.
CCCCC(CC(O)COCCC)C(=O)NN (centres undefined)	0.43	8.3	-12.3	-12.0	i	.
Cc1cc(C)c(C(CC(=O)c2cccs2)C(C#N)C#N)c(C)c1 (centres undefined)	1.7	42.3	-3.7	92.5*	i	-9.0
COCCCNC(=O)CCCn1c(=O)c2ccccc2n(Cc2cccc([N+](=O)[O-])c2)c1=O	-0.3	-71.4	-13.7	-3.1	i	.
CSc1nc2ccc(N3C(=O)C4CCCCC4C3=O)cc2s1 (centres undefined)	-0.07	.	-18.1	-2.5	i	.
CC(C)c1nc2ccc(NC(=O)C34CC5CC(CC(C5)C3)C4)cc2[nH]1	.	23.3	1.4	48.4	i	.
Cc1ccc(C(=O)c2no[n+]([O-])c2C(=O)c2ccc(C)cc2)cc1	0.41	-455.6	-0.7	-2.7	i	.
O=C(NCc1ccco1)c1cccc(NS(=O)(=O)c2cccc(F)c2)c1	-1.11	3.9	-5.0	57.5*	i	-13.4
Cc1ccc(C2N3CC4([N+](=O)[O-])CN2CC([N+](=O)[O-])(C3)C4(C)C)cc1 (centres undefined)	0.51	-24.1	23.8	65.4*	i	2.5
Cc1noc(C)c1S(=O)(=O)NCCCN1CCN(Cc2ccccc2)CC1	-0.25	-21.4	-18.3	92.2*	i	-10.5
Cc1nc(-c2cccc(NC(=O)Cc3ccccc3)c2)cs1	0.83	.	-13.1	7.6	i	.
CC(=O)Oc1cc2c(cc1Cl)C1(CC(c3ccccc3Cl)O2)CC(C)(C)NC(=S)N1 (centres undefined)	-0.28	3.3	62.9*	97.8*	i	-15.1
CCOC(=O)C1=NN(c2ccccc2)C2(S1)SC(C(C)=O)=C(C)N2c1ccccc1 (centres undefined)	-1.13	60.0	71.5*	61.4*	i	2.8
CN1CCN(c2nc(N3CCN(c4ccccc4)CC3)ncc2F)CC1	-0.52	5.3	4.3	65.0*	i	-10.9
CC(C)(C)c1ccc(C(=O)NCCCN2CCN(CCCNC(=O)c3ccc(C(C)(C)C)cc3)CC2)cc1	0.05	-3.3	25.0	99.5*	i	-7.8
CN1CCCN(C2C3CC4CC(C3)CC2C4)CC1 (centres undefined)	.	22.0	31.8	52.5*	i	-12.2
COc1ccc(C2=NN(c3nc4ccccc4s3)C(=O)/C2=C\N(C)C)cc1	0.55	3.7	4.1	53.9*	i	-17.6
CCN(CC)S(=O)(=O)c1cccc(NC(=O)COC(=O)C2CC3C=CC2C3)c1 (centres undefined)	0.89	.	17.8	1.6	i	.
Cc1ccc(NCC(=O)N/N=C\C(Br)=C\c2ccccc2)cc1	0.54	-22.2	10.2	68.3*	i	2.3
CCCCCCCCOC(=O)CCc1c(C)[nH]c(=S)[nH]c1=O	-0.01	44.7	9.8	-4.4	i	.
Cn1c(CN2CCCC2)nc2cc(NS(=O)(=O)c3ccc(Cl)cc3)ccc21	-1.12	42.9	.	99.3*	i	-10.7
Cc1ccc(C)c2[nH]c(=O)c(C(c3nnnn3C3CCCC3)N3CCOCC3)cc12 (centres undefined)	-0.11	0.0	3.5	9.3	i	.
COc1ccccc1/C=C/C(=O)c1ccccc1	-0.29	.	.	.	.	.
Cc1cccc(C)c1-n1nnnc1C1(Nc2ccccc2)CCCCC1	-0.71	-3.6	73.2*	99.7*	?	-11.2
CCOC(=O)c1cccc(Nc2nc(-c3cccnc3)nc3ccccc23)c1	-0.97	.	14.8	91.8*	i	21.2
SMILES	Ins promoter up	INS promoter inh	WT yeast gro inh	L major viab	Autophagy mod	L major 1uM
CCOC(=O)c1cnc2ccc(C)cc2c1Sc1ccc(F)cc1	0.99	.	45.8	69.8*	i	-17.1
CN(CCC#N)C(=O)COC(=O)c1cc(Cl)cc(Cl)c1N	-0.33	.	-5.7	7.0	i	.
Cc1cc(OCC(=O)N2CCCCCC2)ccc1[N+](=O)[O-]	-0.1	-22.2	-9.1	48.2	i	.
C=CCSc1nnc2c(n1)[nH]c1c(C)cccc12	0.26	27.3	25.1	61.0*	i	10.9
COc1ccc2c3c(cccc13)NN=C2C	.	78.6*	.	100.5*	i	97.8*
CCc1ccc(C2CC(=O)N(c3ccc(F)cc3)C3=C2C(=O)OC3)cc1 (centres undefined)	.	14.3	3.5	-1.8	i	.
O=C(c1cccc(C(F)(F)F)c1)C1CCCN(Cc2cccn2-c2ncccn2)C1 (centres undefined)	-0.62	.	13.6	27.9	i	.
CC(C)c1nccn1S(=O)(=O)c1cccc([N+](=O)[O-])c1	0.02	21.6	-25.2	52.4*	i	-15.3
O=C(c1cc2ccccc2oc1=O)N1CCN(c2ccccn2)CC1	0.03	.	-5.8	-7.0	i	.
Cn1c(=O)c2nc(-c3ccccc3)oc2c2ccccc21	-0.43	40.0	11.7	91.8*	i	72.3*
CN(C)CCCN(C(=O)COc1ccccc1)c1nc2ccc(Cl)cc2s1	0.28	-22.2	25.6	13.1	i	.
COc1cc(/C=N/NC(N)=S)cc(Br)c1OCc1ccccc1F	-1.17	52.9	33.6	99.4*	i	22.4
Cn1c(-c2ccc(-c3ccccc3)cc2)c[nH]c1=S	-0.44	5.3	0.6	57.2*	i	-3.7
CCOC(=O)C1C(C(=O)OCC)C1(c1ccccc1)c1ccccc1 (centres undefined)	-0.66	-10.3	20.5	89.1*	i	-2.1
CNC(=O)Nc1ccccc1C(=O)Nc1ccccc1	0.35	.	.	.	.	.
CCc1c(C)sc(NC(=O)/C=C/C(=O)O)c1C(N)=O	0.62	.	-16.7	-2.2	i	.
COC(=O)c1ccc(-c2ccc(/C=N/NC(=O)Cc3nnc(N)s3)o2)cc1	-0.15	.	.	.	.	.
O=C(Cn1cnc([N+](=O)[O-])c1)Nc1cc(Oc2ccc(Cl)cc2Cl)cc([N+](=O)[O-])c1	.	-110.0	-12.2	99.8*	i	62.1*
Cc1ccc(/C=C(\C#N)c2nn(-c3ccccc3)c(N)c2C#N)cc1	1.33	10.5	-2.9	64.5*	i	-5.5
CC(=O)C1=NN(c2ccccc2)C(c2cccs2)N1c1ccc(N(C)C)cc1 (centres undefined)	?	17.9	.	96.0*	i	-7.5
Nc1cccc(C(=O)Nc2ccc3nc(-c4cccnc4)[nH]c3c2)c1	0.17	50.0	3.9	-2.5	i	.
C/C(CCN1CCc2nc(-c3ccccc3)c(-c3ccccc3)cc2C1)=N\O[C@@H](C)c1cc(-c2c(C)cc(C)cc2C)no1	-0.01	-22.7	24.4	83.3*	i	-12.4
CC(C)C(=O)N=C1SC2CS(=O)(=O)CC2N1Cc1ccc(Cl)cc1 (centres undefined)	-0.31	.	.	.	.	.
O=c1[nH]c(/C(Cl)=C/c2cc(Cl)ccc2O)nc2cc(Cl)ccc12	-0.28	5.4	16.9	49.2	i	.
